From PubChem BioAssay (EPA / NIEHS) come the findings set out here.

Assay [1] has as its target Cellular tumor antigen p53 (Homo sapiens) (UniProt P04637). Put plainly: TOX21_p53_BLA_p3_ratio: Tox21 HCT-116 p53 Agonism Beta-lactamase Assay, Ratio, Phase 3 (AID 2283596). In outline:
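Cells were seeded at 4000/well, rested 5 h at 37C, then dosed with DMSO compound solutions (217-fold dilution) for 16 h. CCF4-AM substrate was loaded for 2 h at room temperature, and the 460/530 nm emission ratio was fitted for gain of signal versus DMSO.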

Assay [2] can be described thus: TOX21_p53_BLA_p4_viability: Viability Assessment in the Tox21 HCT-116 p53 Agonism Beta-lactamase Assay, Phase 4 (AID 2283597).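 Note: hits lower the luminescence signal meaning cytotoxicity.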 In outline: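 Readout: ATP luminescence (CellTiter-Glo), measured 30 min after reagent addition at RT. The reagent followed a 2 h CCF4-AM incubation, and the cells had been exposed to compound for 16 h at 37C.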
The target of assay [3] is Cellular tumor antigen p53 (Homo sapiens) (UniProt P04637). The assay can be described thus: TOX21_p53_BLA_p5_ratio: Tox21 HCT-116 p53 Agonism Beta-lactamase Assay, Ratio, Phase 5 (AID 2283599). In outline: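 HCT-116 cells carrying a p53-inducible beta-lactamase reporter were seeded at 4000 cells/well and dosed after 5 h with compound in DMSO (217-fold dilution). After 16 h at 37C, CCF4-AM substrate was added for 2 h, and the 460/530 nm emission ratio was scored as gain-of-signal versus DMSO.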
Chain of Cellular tumor antigen p53 (Homo sapiens) (P04637 whole entry, looked up): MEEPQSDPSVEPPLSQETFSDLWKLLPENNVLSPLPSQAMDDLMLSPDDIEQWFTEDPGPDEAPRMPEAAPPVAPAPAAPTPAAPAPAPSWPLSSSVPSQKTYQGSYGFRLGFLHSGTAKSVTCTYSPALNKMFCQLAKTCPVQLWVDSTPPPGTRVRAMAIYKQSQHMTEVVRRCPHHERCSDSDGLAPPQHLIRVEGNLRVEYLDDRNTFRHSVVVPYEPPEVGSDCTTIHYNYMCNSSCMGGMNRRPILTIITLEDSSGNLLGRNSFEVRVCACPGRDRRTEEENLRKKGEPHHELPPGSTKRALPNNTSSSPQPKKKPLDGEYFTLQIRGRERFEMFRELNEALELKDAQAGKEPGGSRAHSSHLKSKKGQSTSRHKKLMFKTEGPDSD

Assay [4] can be described thus: TOX21_p53_BLA_p5_viability: Viability Assessment in the Tox21 HCT-116 p53 Agonism Beta-lactamase Assay, Phase 5 (AID 2283600). In outline:
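Workflow: seed 4000 cells per well, wait 5 h, add compounds (DMSO, 217-fold dilution), incubate 16 h, load CCF4-AM 2 h, add CellTiter-Glo, read luminescence after 30 min.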

In assay [5] the target is Cellular tumor antigen p53 (Homo sapiens) (UniProt P04637). Put plainly: TOX21_p53_BLA_p4_ratio: Tox21 HCT-116 p53 Agonism Beta-lactamase Assay, Ratio, Phase 4 (AID 2283601). In outline:
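HCT116 cells carrying an inducible beta-lactamase reporter were plated at 4000 cells/well, rested 5 h, then exposed to compounds in DMSO (217-fold dilution) for 16 h at 37C. CCF4-AM substrate was loaded 2 h at room temperature; 460/530 nm emission ratio scored gain-of-signal versus DMSO.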

SMILES strings stand for the structures. Where “and” joins values, the source holds several entries; their conditions need not be identical. Equal entries are not always repeated. Records with an inconclusive call do not appear. A structure can be active in one record and inactive in another. Calls of active or inactive are those of the source. Rule for the calls: active = hit-call score of the fitted dose curve at least 0.9, where 1 is the maximum; inconclusive = response in the unintended direction; inactive = score below 0.9.

Consider `COc1ccc(-c2coc3cc(O)cc(O)c3c2=O)cc1`, for which the outcome in assay [1], in assay [2], in assay [3], in assay [4] and in assay [5] was inactive.

`Oc1ccc(-c2ccccc2)c(Cl)c1`: the outcome in assay [1], in assay [3] and in assay [4] was inactive. The AC50 in assay [2] was 60.8 µM (active); in assay [5] it was 76.2 µM (active).

Consider `O=C(Nc1ccccc1)c1cc(Cl)ccc1O`, for which the results for the AC50 in assay [1], in assay [2] and in assay [3] were 4.05 µM (active), 12.6 µM (active) and 13.7 µM (active), respectively. In addition, the result in assay [4] and in assay [5] was inactive.

For the compound `CC(C)(CO)COC(=O)C(C)(C)CO`, the outcome in assay [1], in assay [2], in assay [3], in assay [4] and in assay [5] was inactive.

Consider `CCCSSCCC`, for which, in assay [1], the result was inactive.

For the compound `CCCCOCCOC(=O)COc1ccc(Cl)cc1Cl`, the outcome in assay [1], in assay [2] and in assay [3] was inactive.

With `C=C(C)C1CC=C(C)CC1` (centres undefined), the result in assay [1], in assay [2], in assay [3], in assay [4] and in assay [5] was inactive.

`CN(C)c1ccc2nc3ccc(=[N+](C)C)cc-3sc2c1`: the half-maximal activity concentration (AC50) is 34.3 µM (active) in assay [1]; 45.7 µM (active) and 13 µM (active) in assay [3]; 41.2 µM (active) and 14.4 µM (active) and 28.4 µM (active) in assay [5]. Further, the outcome in assay [1] and in assay [3] was inactive.

For `C=CCNCC=C`, the AC50 in assay [1] was 84.2 µM (active). Moreover, the outcome in assay [1], in assay [3], in assay [4] and in assay [5] was inactive.

For the compound `O=C(Cl)c1c(Cl)c(Cl)c(C(=O)Cl)c(Cl)c1Cl`, the outcome in assay [1], in assay [2], in assay [3], in assay [4] and in assay [5] was inactive.

Consider `CCCCOCCOCCOC(C)=O`, for which the result in assay [1], in assay [2], in assay [3], in assay [4] and in assay [5] was inactive.

Consider `CC(CCC(=O)O)(c1ccc(O)cc1)c1ccc(O)cc1`, for which the result in assay [1], in assay [2], in assay [3], in assay [4] and in assay [5] was inactive.

For `CC(=O)OCC=C(C)C`, the outcome in assay [1], in assay [2], in assay [3], in assay [4] and in assay [5] was inactive.
